aSyn 5UTR act – Activators via SNCA 5'UTR binding, MLPCN. alpha-synuclein 5'UTR reporter, activators screen. activity score, % (tested at 7.5 µM), hits read low. 300,000 tested, 7.1% active; in the data active means activity score below about -60%
A number is an active result; 0 = inactive. Only a sample is shown.

SMILES | aSyn 5UTR act
O=C(NNc1ncnc2c1cnn2-c1cccc(Cl)c1)c1ccco1 | -158
COc1cnn(-c2ccc(Br)cc2)c(=O)c1SCc1ccccc1 | -70.7
Cc1ccc(NC(=O)c2cccs2)cc1[N+](=O)[O-] | -94
CCC(C)Nc1nc(N)c([N+](=O)[O-])c(NC2CCCCC2)n1 (stereo unspecified) | 0
O=C(NNC(=O)c1ccccc1OCc1ccccc1)c1ccccc1F | -85
Cc1oc2c(c1C(=O)c1ccc(Cl)cc1)C(=O)C(=O)c1ccccc1-2 | -87.0
Cc1nc(-c2ccccc2)sc1C(=O)Nc1ccccc1F | -66
Cc1cc(O)c(NC(=O)c2cccc([N+](=O)[O-])c2)cc1C | -79
[O-]/[N+](=C\c1ccco1)c1ccc(Cl)cc1 | -164
COc1ccc(OC)c(C(=O)/C=C/c2ccccc2C(F)(F)F)c1 | -197.9
N#CCSc1ccc(-c2nc3ccccc3[nH]2)cn1 | -239
COCc1nnc(NC(=O)c2sc3ccccc3c2Cl)s1 | -102
CCOC(=O)CSC1=C(C#N)C(c2ccc(C)o2)CC(=O)N1 (stereo unspecified) | 0
CCOc1ccc(NC(=O)C2C3CC/C=C\CCC32)cc1 (stereo unspecified) | -87
CC(=O)n1c(Cl)c(NC(=O)CCl)c2ccccc21 | -80
O=C(Nc1ncc(Cc2ccc(SC(F)F)cc2)s1)c1ccccc1 | 0
N/C(=N\OC(=O)Nc1ccccc1)c1ncc([N+](=O)[O-])s1 | -94.2
Fc1ccc(-c2nnc(-c3ccc(F)cc3)o2)cc1 | -185
CC(=O)N/C(N)=N/c1nc(=O)c2ccccc2s1 | -99
CCn1cnc2sc(-c3ccccc3)cc2c1=O | -130.1
N/C(=N\c1nc2ccccc2o1)NC(=O)c1ccc(Cl)cc1 | -86.9
CCOc1ccc(/C=C2\SC(=S)N(CCC(=O)O)C2=O)cc1 | 0
COc1ccc(-c2nc(SCc3ccccc3)n(C(=O)c3ccco3)n2)cc1 | -81
CCN1CCN(c2cc(C)c3cc(NC(=O)c4cc(OC)cc(OC)c4)ccc3n2)CC1 | -98
Cc1ccc(C2=[N+]([O-])C3(CCCCC3=O)N(O)C2(C)C)cc1 (stereo unspecified) | 0
SMILES | aSyn 5UTR act
CC(C)(C)C(=O)/C=C(N)/C=C/c1ccccc1 | -76
O=C(Nc1nc2ccsc2c(=O)s1)c1ccco1 | -130
O=C(Nc1nc2ccccc2[nH]1)C1CCC1 | -104
O=C(CCCN1C(=O)/C(=C/c2ccccc2Cl)SC1=S)NNC(=O)c1ccc(Cl)cc1 | 0
CCOC(=O)c1c(C)[nH]c(C2=NNC(=Nc3ccccc3)SC2)c1C | -97
C/C=C/COC(=O)c1[nH]c2c(c1C)C(=O)CC(c1ccco1)C2 (stereo unspecified) | 0
C/C(=N\Nc1ccc(C(=O)O)cc1)c1ccc2c(c1)Nc1ccccc1S2 | -109.5
O=C(Nc1ccc(N2CCOCC2)cc1)c1cn2ccccc2n1 | 0
NC(=O)CSc1nnc(-c2ccc3c(c2)OCO3)o1 | -91
COc1ccc(-c2csc(NC(=O)COC(=O)C3=COCCO3)n2)cc1 | -128.2
COc1cc2nc(Nc3ccc(C)c(C)c3)nc(N)c2cc1OC | -131
Cc1cc2nn(-c3cccc4ccccc34)nc2cc1N | -179.9
O=C(Oc1ccc(-c2ccccc2)cc1)N1CCOCC1 | -104
COc1ccc(-c2nsc3c(N4CCCC4)ncnc23)cc1 | 0
c1ccc2oc(SCc3cn4ccccc4n3)nc2c1 | -111.4
COc1cccc(/C=N/Nc2ncccc2[N+](=O)[O-])c1OC | 0
CCOc1ccc2nc(-c3cc(NC(C)=O)ccc3O)sc2c1 | -161
COc1cccc(/C=N/NC(=O)CCn2nnc3ccccc32)c1 | -120
Cc1ccccc1-c1nnc(-c2ccc(Br)cc2)o1 | -175
Cc1nc2ccccc2nc1N/N=C/c1ccc(O)cc1 | -87
Cc1ccc(Oc2nn[nH]n2)cc1 | -77
Cc1ccc(-c2cc(C(=O)N3CCN(c4ccc(F)cc4)CC3)c3ccccc3n2)o1 | -95.8
Cc1ccc(OCc2ccc(C(=O)O)o2)cc1C | -188
COc1ccccc1C(=O)Nc1nnc(-c2ccc(F)cc2)s1 | -132
CN(C)c1ccc(N=Cc2nc(-c3ccccc3)oc2OC(=O)c2cccc(Cl)c2)cc1 | -146
SMILES | aSyn 5UTR act
CCC(NC(=O)c1ccccc1NC(=O)c1ccc(OC)cc1)C(=O)N1CCCC1 (stereo unspecified) | -69.3
CCc1ccc(NS(=O)(=O)c2ccc3[nH]cc(C(=O)N4CCc5ccccc54)c(=O)c3c2)cc1 | -128
Cc1ccc(-c2nnc(SCC(=O)N3CCCC3)o2)cc1 | -104
Cc1ccc(NCC(=O)c2ccc(C)cc2)cc1 | -125
CCOC(=O)c1sc(NC(=S)NC(=O)C2CC2)cc1C | -85
C=CCc1c(C)nc(-c2ccccc2)nc1N/N=C/c1ccncc1 | -95
COc1ccccc1-c1c(C#N)c(N)nc2c1CCc1ccccc1-2 | -196
CCN(CC)c1ccc(-c2nn3c(-c4n[nH]c5c4CCC5)nnc3s2)cc1 | 0
c1ccc(-c2csc(-n3cccn3)n2)cc1 | -130
CCCCOc1ccc(Br)cc1/C(C)=N/NC1=NCCN1 | 0
CCOc1ncccc1C(=O)Nc1nc(SC)ns1 | -107.5
CCOC(=O)c1c(C)[nH]c(C(=O)OCc2ccc(F)cc2)c1C | -170.0
CC(C)CNC(=S)NC(=O)c1ccc(F)cc1 | -150
N/C(COc1ncn(-c2ccccc2)n1)=N\S(=O)(=O)c1ccccc1 | 0
Cc1[nH]c2ccccc2c1C(=O)/C=C/c1ccccc1Cl | -453
CC(=O)Nc1cccc(-c2cn3ccc(C)cc3n2)c1 | -107
O=C(CC1COc2ccccc2O1)NC1CCCCC1 (stereo unspecified) | -67
Cc1ccc(/C=C2/C(=O)ON=C2c2ccccc2)o1 | -66
COc1ccccc1Nc1nc(N)nc(-c2cc3ccccc3o2)n1 | -62
O=c1[nH]cnc2scc(-c3ccc(-c4ccccc4)cc3)c12 | -87.5
O=C1CC(c2cc(Br)ccc2F)c2cc3c(cc2N1)CCC3 (stereo unspecified) | 0
Cc1c(C(=O)Nc2ccccc2)sc2nc(-c3ccccc3)cn12 | -160.5
Cc1cccc(NC(=O)Nc2cccc(C)n2)n1 | -95
COc1cc(OC)cc(C(=O)Nc2ccc3nc4n(c(=O)c3c2)CCCC4)c1 | -120
CCC(C)Nc1nc(N)c([N+](=O)[O-])c(NCc2ccccc2)n1 (stereo unspecified) | 0
SMILES | aSyn 5UTR act
O=C(CN1CCN(Cc2ccccc2Cl)CC1)N/N=C/C=C/c1ccco1 | -77
OCCNc1c2ccccc2nc2c(F)c(F)c(F)c(F)c12 | -84
CC(=O)c1c(C)[nH]c(C(=O)Nc2ccc(F)cc2F)c1C | -111
O=C(c1ccccc1Sc1c(Cl)cccc1[N+](=O)[O-])N1CCOCC1 | -73.7
O=C(N/N=C/c1cccc(F)c1)NC1CCCCC1 | -76
S=C1NC(c2ccccc2)=NCN1c1ccccc1 | -66.0
O=C(/C=C/NCc1cccnc1)c1ccc(Br)cc1 | -66
CCN1CCN(c2ncnc3c2cnn3-c2ccc(Cl)cc2)CC1 | -63.3
COc1ccc2sc3c(=O)[nH]c4ccccc4c3c2c1 | 0
O=c1cc(-c2ccco2)oc2ccc(Cl)cc12 | -95.9
Cc1cc(NC(=O)c2ccc([N+](=O)[O-])o2)ccc1NC(=O)c1ccco1 | -110.4
COc1ccc(C(=O)Nc2ccc(/C(C)=N/NC(=O)c3ccncc3)cc2)cc1 | -107.6
CC(=O)c1ccc(NC(=S)NNC(=O)c2ccncc2)cc1 | -70
O=C(Nc1ccc(Cl)cc1)OCc1ccccn1 | -134
COc1cc(/C=N/NC(=O)COc2ccc(C)cc2)ccc1OC(=O)c1cccs1 | -65
Cc1[nH]n(C(N)=S)c(=O)c1N=Nc1cccc(C(F)(F)F)c1 | -164.6
Cc1ccc(C(=O)Nc2nnc(SCC(=O)N3CCCc4ccccc43)s2)cc1 | 0

Screens deposited in PubChem by Broad Institute.
